Laboratory results taken from PubChem BioAssay.
Where “and” joins values, the source holds several entries; their conditions need not be identical. Equal values may be shown once. Calls of active or inactive are those of the source.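 The calls were made as follows, unless noted: active = thallium flux through the channel raised or lowered by more than 3 SD from vehicle-only wells, actives on both sides; inactive = the rest.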

Tests used:
[1] = P. berghei load reduction in hepatocytes – cell-based, HepG2, luciferase luminescence, HepG2 viability, primary screen (AID 624349; in the data active = parasite load remaining mostly below about 12%, no sharp cut-off; inactive = mostly above about 10%;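 also: 100% = mean of DMSO negative control wells on the same plate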); conditions: P. berghei liver stage in HepG2, luciferase luminescence, concentration not given here; parasite load remaining: stronger effect = lower value; viability: measured here: HepG2 viability without parasites
[2] = signal quenchers or enhancers, Cy5 substrate/SSB – biochemical, NIH Clinical Collection, E. coli SSB, artefact control for HCV NS3 helicase inhibitor project (AID 743268; call rule not given here); conditions: Cy5-oligo bound E. coli SSB, fluorescence interference
[3] = tested on: Hepatitis C virus NS3 helicase; assay: blockers of NS3h binding to DNA – biochemical, fluorescence polarization, NIH Clinical Collection, primary screen (AID 743270; call rule not given here); conditions: NS3 helicase binding to Cy5-dT15 DNA, stronger effect = higher value, concentration not given here
[4] = molecular target: Single-stranded DNA-binding protein (Escherichia coli (strain K12)) (UniProt P0AGE0); assay: SSB-ssDNA binding inhibitors – biochemical, fluorescence polarization, NIH Clinical Collection, counter-screen for HCV NS3 helicase inhibitor project (AID 743271; in the data active = inhibition above about 28%); conditions: E. coli SSB-DNA binding, stronger effect = higher value, concentration not given here
[5] = compounds distorting NS3 helicase fluorescence signal – biochemical, NIH Clinical Collection, artefact control for HCV NS3 helicase inhibitor project (AID 743272; call rule not given here;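 also: HCV NS3 helicase with a Cy5 labelled single stranded DNA probe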); conditions: fluorescence interference counterscreen, HCV NS3 helicase assay; stronger effect = lower value
[6] = viability loss with induced miR-34 in A549 – imaging, A549 dox-inducible miR-34, nuclei and caspase counts, primary screen (AID 1347080;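 active = compounds whose cell count with miR-34 switched on is under 0.7 times the count with it off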); conditions: A549 miR-34 inducible, Hoechst nuclei count, 48 h
[7] = MELAS cybrid and Rieske KO viability enhancers – cell-based, MELAS cybrids, Rieske KO mouse fibroblasts, CellTiter-Glo, primary screen (AID 1508586;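 active = mean z-score across replicates of 1.96 or higher in either the MELAS or the Rieske mutant cell line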;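 also: z relative to plate mean and SD of compound and empty wells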); conditions: low glucose
[8] = galactose survival enhancers in mitochondrial complex I cybrids – cell-based, galactose medium, ATP luminescence, primary screen (AID 1645843;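 active = z-score of at least 1.8 in each of two replicates, scored against plate mean and spread of sample wells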;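 also: positive z means more ATP and so rescue of galactose-driven cybrid death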); conditions: complex I mutant cybrid cells, 72 h, stronger effect = higher value
[9] = tested on: F380Y; assay: BK channel mutant inhibitors and activators – cell-based, U2OS BacMam, thallium flux, beta subunits, selectivity assay, profiling panel (AID 1259406); conditions: U2OS BacMam BK variants, at 30 µM;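 also: initial slope of Thallos dye fluorescence rise after thallium is added; log ratio against the mean of 0.3% DMSO vehicle wells on the same plate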
[10] = tested on: F380Y/beta1; assay: as above; conditions: U2OS BacMam BK variants, at 30 µM
[11] = tested on: F380Y/beta2Delta; assay: as above; conditions: U2OS BacMam BK variants, at 30 µM
[12] = tested on: F380Y/beta4; assay: as above; conditions: U2OS BacMam BK variants, at 30 µM
[13] = molecular target: Calcium-activated potassium channel subunit alpha-1 (Homo sapiens) + Leucine-rich repeat-containing protein 26 (Homo sapiens) (UniProt Q12791+Q2I0M4); assay: as above; conditions: U2OS BacMam BK variants, F380Y/Slo1WT/gamma1, at 30 µM
Calcium-activated potassium channel subunit alpha-1 (Homo sapiens) + Leucine-rich repeat-containing protein 26 (Homo sapiens), sequence (Q2I0M4 whole entry, looked up, one chain of several): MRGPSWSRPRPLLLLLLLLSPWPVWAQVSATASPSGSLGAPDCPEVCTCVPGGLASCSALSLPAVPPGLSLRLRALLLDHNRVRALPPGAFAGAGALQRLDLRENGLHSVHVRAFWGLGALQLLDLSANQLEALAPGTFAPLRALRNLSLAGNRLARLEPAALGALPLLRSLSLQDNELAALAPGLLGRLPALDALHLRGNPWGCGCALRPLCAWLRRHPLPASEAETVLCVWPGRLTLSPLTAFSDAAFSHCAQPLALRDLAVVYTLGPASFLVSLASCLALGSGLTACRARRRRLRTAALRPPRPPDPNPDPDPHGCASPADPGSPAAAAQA

[14] = tested on: R275C; assay: as above; conditions: U2OS BacMam BK variants, at 30 µM
[15] = tested on: R275C/beta1; assay: as above; conditions: U2OS BacMam BK variants, at 30 µM
[16] = tested on: R275C/beta2Delta; assay: as above; conditions: U2OS BacMam BK variants, at 30 µM
[17] = tested on: R275C/beta4; assay: as above; conditions: U2OS BacMam BK variants, at 30 µM
[18] = tested on: R275C/Slo1WT/beta2; assay: as above; conditions: U2OS BacMam BK variants, at 30 µM
[19] = tested on: Neuropilin-2 / VEGF-C interaction (human); assay: small molecules blocking Neuropilin-2/VEGF-C interaction – biochemical, microplate binding format, z-score (AID 743281; call rule not given here); conditions: microplate NRP2/VEGF-C binding assay; stronger effect = lower value
[20] = modulation of C. elegans fzo-1 (AID 1259413; call rule not given here;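 also: fzo-1 mutant C. elegans worms in liquid wells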); conditions: C. elegans fzo-1 modulator screen, mean read-out; stronger effect = higher value
[21] = stronger effect = lower value, cell number ratio, induced over uninduced
[22] = measured here: relative caspase fold change +Dox/-Dox
[23] = measured here: total cells with miR-34 induction, stronger effect = lower value
[24] = measured here: total cells without miR-34 induction
[25] = MELAS cybrid survival, CellTiter-Glo 48 h, stronger effect = higher value
[26] = Rieske KO mouse fibroblast survival, CellTiter-Glo 72 h

C=C1/C(=C\C=C2/CCC[C@]3(C)[C@@H]([C@H](C)/C=C/[C@@H](O)C4CC4)CC[C@@H]23)C[C@@H](O)C[C@@H]1O
69.5% and 101%: viability [1]
1.34 and 1.48: fold change [6, 22]
inactive: parasite load remaining [1] 78.1% and 40.9% | fluorescence ratio [2] 0.98 | inhibition [3] -1.98% | inhibition [4] 2.98% | fluorescence ratio [5] 0.97 | fold change [6, 21] 1.11 and 0.946 | z-score [7, 25] 0.67 and -0.148 | z-score [8] -0.655 and -0.545 | log fold change Tl+ flux [9] 0.0327 | log fold change Tl+ flux [11] 0.0454 | log fold change Tl+ flux [12] 0.0579 | log fold change Tl+ flux [13] 0.0831 | log fold change Tl+ flux [14] -0.0334 | log fold change Tl+ flux [16] -0.0353 | log fold change Tl+ flux [17] 0.0276 | log fold change Tl+ flux [18] 0.00965
active: log fold change Tl+ flux [10] 0.217 | log fold change Tl+ flux [15] 0.143
-0.0393 and -0.0428: z-score [7, 26]
6000 and 9710: cell count [6, 24]
6690 and 9180: cell count [6, 23]

O=C1c2c(O)cc(O)cc2O[C@H](c2ccc(O)c(O)c2)[C@@H]1O
inactive: parasite load remaining [1] 102% | fluorescence ratio [2] 1.01 | inhibition [3] -0.4% | inhibition [4] -1.64% | fluorescence ratio [5] 1.01 | z-score [19] -0.585 | mean signal [20] 251 | log fold change Tl+ flux [9] -0.0094 | log fold change Tl+ flux [10] 0.0164 | log fold change Tl+ flux [11] 0.0588 | log fold change Tl+ flux [12] -0.00507 | log fold change Tl+ flux [13] -0.00714 | log fold change Tl+ flux [14] -0.0635 | log fold change Tl+ flux [15] 6.5e-05 | log fold change Tl+ flux [16] 0.0295 | log fold change Tl+ flux [17] -0.031 | log fold change Tl+ flux [18] -0.00661
72.9%: viability [1]

CCC(C)(C)N=C(NC#N)Nc1cccnc1
10900: cell count [6, 24]
1.24: fold change [6, 22]
69.3%: viability [1]
inactive: parasite load remaining [1] 49.6% | fluorescence ratio [2] 0.95 | inhibition [3] -2.84% | inhibition [4] -3.54% | fluorescence ratio [5] 0.92 | z-score [19] -0.415 | mean signal [20] 201 | fold change [6, 21] 0.909 | z-score [8] 0.04 | log fold change Tl+ flux [9] 0.00312 | log fold change Tl+ flux [10] 0.00744 | log fold change Tl+ flux [11] 0.00568 | log fold change Tl+ flux [12] 0.0162 | log fold change Tl+ flux [13] 0.00265 | log fold change Tl+ flux [14] -0.0443 | log fold change Tl+ flux [15] -0.0211 | log fold change Tl+ flux [16] -0.00288 | log fold change Tl+ flux [17] 0.0126 | log fold change Tl+ flux [18] -0.00574
9920: cell count [6, 23]

CCN(CC)C(=O)[C@]1(c2ccccc2)C[C@@H]1CN
71.3%: viability [1]
inactive: parasite load remaining [1] 94.6% | fluorescence ratio [2] 1.07 | inhibition [3] 1.98% | inhibition [4] -3.18% | fluorescence ratio [5] 1.06 | z-score [19] -0.224 | mean signal [20] 248 | z-score [7, 25] -0.406 | log fold change Tl+ flux [9] 0.0604 | log fold change Tl+ flux [10] 0.0284 | log fold change Tl+ flux [11] -0.038 | log fold change Tl+ flux [12] 0.00308 | log fold change Tl+ flux [13] 0.0521 | log fold change Tl+ flux [14] -0.00612 | log fold change Tl+ flux [15] -0.0552 | log fold change Tl+ flux [16] -0.0341 | log fold change Tl+ flux [17] 0.0155 | log fold change Tl+ flux [18] 0.0022
-0.158: z-score [7, 26]

O=c1[nH]c(=O)n(C2CC(O)C(CO)O2)cc1F (stereo not given)
3.66 and 0.771: fold change [6, 22]
active: log fold change Tl+ flux [18] -0.136
inactive: parasite load remaining [1] 68.3% | fluorescence ratio [2] 1.03 | inhibition [3] -1.36% | inhibition [4] 1.81% | fluorescence ratio [5] 1.04 | fold change [6, 21] 1.17 and 1.12 | z-score [7, 25] -0.408 | z-score [8] -1.07 | log fold change Tl+ flux [9] -0.00405 | log fold change Tl+ flux [10] 0.0394 | log fold change Tl+ flux [11] 0.0245 | log fold change Tl+ flux [12] 0.0173 | log fold change Tl+ flux [13] -0.00699 | log fold change Tl+ flux [14] 0.0218 | log fold change Tl+ flux [15] 0.000317 | log fold change Tl+ flux [16] 0.0028 | log fold change Tl+ flux [17] -0.0029
0.487: z-score [7, 26]
2550 and 2130: cell count [6, 24]
2970 and 2380: cell count [6, 23]
115%: viability [1]

C=C1/C(=C\C=C2/CCC[C@]3(C)[C@@H]([C@H](C)CCCC(C)(C)O)CC[C@@H]23)C[C@@H](O)C[C@@H]1O
-0.598: z-score [7, 26]
1.63 and 1.45: fold change [6, 22]
4940 and 8850: cell count [6, 24]
72.4% and 142%: viability [1]
5100 and 8330: cell count [6, 23]
inactive: parasite load remaining [1] 39.1% and 53.6% | fluorescence ratio [2] 0.98 | inhibition [3] 3.56% | inhibition [4] 2.21% | fluorescence ratio [5] 0.91 | fold change [6, 21] 1.03 and 0.94 | z-score [7, 25] -0.162 | z-score [8] -0.805 | log fold change Tl+ flux [9] 0.103 | log fold change Tl+ flux [10] 0.0867 | log fold change Tl+ flux [11] 0.0281 | log fold change Tl+ flux [12] 0.0801 | log fold change Tl+ flux [13] 0.0668 | log fold change Tl+ flux [14] -0.0123 | log fold change Tl+ flux [16] 0.0428 | log fold change Tl+ flux [17] 0.0602 | log fold change Tl+ flux [18] -0.0015
active: log fold change Tl+ flux [15] 0.0898

CN1C2CCC1CC(OC(c1ccccc1)c1ccccc1)C2 (stereo not given)
-0.171: z-score [7, 26]
inactive: parasite load remaining [1] 25.8% and 92.2% and 42.8% | fluorescence ratio [2] 1.04 | inhibition [3] -5.91% | inhibition [4] -4.29% | fluorescence ratio [5] 1.01 | mean signal [20] 197 | z-score [7, 25] -0.325 | z-score [8] -0.84 and -0.76 | log fold change Tl+ flux [10] 0.0778 | log fold change Tl+ flux [13] 0.00637 | log fold change Tl+ flux [14] -0.0804 | log fold change Tl+ flux [16] 0.0793 | log fold change Tl+ flux [18] 0.0196
81.7% and 71.5% and 99.9%: viability [1]
active: log fold change Tl+ flux [9] 0.117 | log fold change Tl+ flux [11] 0.124 | log fold change Tl+ flux [12] 0.212 | log fold change Tl+ flux [15] 0.237 | log fold change Tl+ flux [17] 0.252
